# Most compounds without a hit are left out; they make up all but 17% or so of the library.
# S2 tox: cell viability loss in ATXN counter-screen; AID 651635; S2 cells (HEK-293 line with an ATXN2-luciferase reporter) viability, CellTiter-Fluor protease fluorescence, 24 h; 0.49% of 400,000 active; Potency, µM (doses to about 56.7 µM), hits mostly cytotoxic; also: nearly all actives have a fitted effect of over 40% in size
# ATXN2 expr inh: inhibitors of ATXN2 expression; 0.72% of 360,000 active; Potency, µM (doses to about 57 µM), inactives show top-dose activity change, negative = inhibition, usual class: inhibitors; HEK-293 ATXN2-luciferase reporter, luminescence, 24 h; also: % is scaled to controls: 0 for no effect and ±100 for the full control effect; nearly all actives have a fitted effect of over 55% in size
#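 qHTS (up to 57 uM final) was run with 24 h compound exposure of reporter cells at 37 °C. Each well was multiplexed: SteadyGlo luminescence measured ATXN2-luciferase expression after a fluorogenic Gly-Phe-AFC viability readout (25 uM final).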
# TGFb inhibitor: TGF-b pathway inhibition. 1.2% of 410,000 active. AID 588855. Potency, µM (series often up to 46.1 µM), without a hit: at the top dose activity, negative = inhibition, actives largely listed as inhibitors. HepG2 CAGA-GFP TGF-b/SMAD3 reporter, GFP fluorescence, 18 h; TGF-beta stimulated, 500 pg/mL final; also: % is scaled to controls: 0 for no effect and ±100 for the full control effect; nearly all actives have a fitted effect of over 65% in size
#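 First, reporter cells (HEPG2 CAGA-GFP) rested 2 h at 37 degrees C. Next, compounds were pinned in and TGF-beta added to 500 pg/mL final. After 18 h, GFP was imaged per cell and summed per well.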
# HepG2 tox: counter-screen for TGF-b inhibitors: cytotoxicity in HepG2 cells; HepG2 CAGA-GFP viability, ATP luminescence, 18 h; Potency, µM (top dose mostly 46.1 µM), for inactives: at the top dose activity change, negative = cytotoxicity, usual class: cytotoxic; 0.76% of 410,000 active
#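 CellTiter-Glo luminescence gave cytotoxicity after 18 hours at 37 degrees C. The cells were HepG2 CAGA-GFP in 1% FBS DMEM, stimulated with 500 pg/mL TGF-beta after compound addition. %Activity was normalised to no-cell wells (complete cell-killing) and DMSO (no toxicity), and curves were fitted and classified.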
# TDP1 cell CPT: DT40-hTDP1 cell growth loss with CPT; 12% of 420,000 active; chicken DT40 Tdp1-/-;hTDP1 cells + 20 nM CPT, ATP luminescence, 48 h; Potency, µM (top dose mostly 46.2 µM), for the others: top-dose activity change, negative = growth inhibition, actives largely listed as inhibitors; AID 686979; also: % is scaled to controls: 0 for no effect and ±100 for the full control effect; nearly all actives have a fitted effect of over 55% in size
#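 Chicken DT40 Tdp1-/- cells complemented with human TDP1, 400 cells/well, exposed to compounds plus 20 nM camptothecin for at least 48 h at 37 C; viability read as ATP content by CellTiter-Glo luminescence.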
# DT40 TDP1 no CPT: qHTS for Inhibitors of human tyrosyl-DNA phosphodiesterase 1 (TDP1): qHTS in cells in absence of CPT; Potency, µM (titrated, usually from 46.2 µM), without a hit: at the top dose activity change, negative = growth inhibition, actives largely listed as inhibitors; DT40 Tdp1-/- hTDP1 cells, no CPT, ATP luminescence, 48 h; 15% of 420,000 active; also: % is scaled to controls: 0 for no effect and ±100 for the full control effect; nearly all actives have a fitted effect of over 55% in size
#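 No-CPT arm: Tdp1-/-;hTDP1 DT40 cells (400/well) plus compounds, incubated ≥48 hr at 37 °C. Readout CellTiter-Glo luminescence.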
# An asterisk follows results filed as active; i = inactive; ? = inconclusive; . = not tested or not shown; [ ] = dose if it differs, or a comment. Calls follow the shape of the dose curve; as a rule, active = well fitted curve in the direction sought with a large enough effect; inconclusive = small, poorly fitted or top-dose-only effect, or another doubt; inactive = no such curve, though single readings can be large; an effect the other way counts as inactive or inconclusive. Potency is read from the fitted curve at half-maximal effect.
SMILES,S2 tox,ATXN2 expr inh,TGFb inhibitor,HepG2 tox,TDP1 cell CPT,DT40 TDP1 no CPT
COC[C@@H]1CCCN1c1ccc2c(c1)O[C@H](COCc1ccccc1)CN([C@H](C)c1ccccc1)S2(=O)=O,?,7.9%,.,.,?,20.6µM*
Clc1ccc2nc(-c3ccccc3)[nH]c2c1,.,.,.,.,29.9µM*,26.6µM*
CCOC(=O)CC(=O)Nc1c(C)cc(C)cc1C,i,1.0%,-11.3%,3.3%,-2.4%,5.4%
CCOc1ccc(N2CC(C(=O)NCCc3ccc(S(N)(=O)=O)cc3)CC2=O)cc1 (centres undefined),i,-4.9%,-18.3%,0.5%,1.9%,-1.9%
Cc1ccc(/C=C/C(=O)c2ccccc2O)cc1,i,42.0%,?,-21.8%,?,?
O=C(COc1ccc(Cl)cc1)Nc1cccc(-c2ccc3nncn3n2)c1,i,-6.4%,-5.4%,-25.9%,-25.3%,16.4µM*
O=C(NCC1(c2ccccc2)CCCC1)c1ccccc1Br,?,.,0.2%,-31.1%,16.4µM*,?
CCNC(=O)C1CCCN(C(=O)c2cccc3ccccc23)CC1 (centres undefined),i,1.2%,0.2%,-0.6%,-38.1%,-9.8%
COc1ccc(C(=O)NCCS(=O)(=O)N2CCN(Cc3ccccc3)CC2)cc1,i,2.4%,-2.9%,2.5%,-20.0%,29.1µM*
CC(OC(=O)C1=COCCO1)C(=O)NC1CCCCC1 (centres undefined),i,.,0.1%,-16.9%,-3.9%,5.3%
CC(NC(=O)Nc1ccc([N+](=O)[O-])cc1)C(c1ccccc1)N1CCOCC1 (centres undefined),i,6.3%[11.3 µM],-4.2%,-4.0%,-26.8%,?
O=C(NCC1CCN(Cc2cccc(Cl)c2)CC1)Nc1ccc(Cl)cc1,?,.,?,-85.6%,?,?
Cn1c(-c2ccc3c(c2)OCO3)cnc1NCc1ccccc1,i,9.3%,-25.3%,-2.7%,20.6µM*,?
Nc1ccccc1Nc1cc(-c2ccccc2)nn1-c1ccccc1,i,2.8%,?,-15.6%,23.1µM*,20.6µM*
Cc1cccc(CNC(=O)c2ccc(N3Cc4ccccc4Oc4ncccc43)s2)c1,.,.,-5.4%,-3.3%,?,-83.4%
COc1ccc(C)cc1Nc1nc2c(S(=O)(=O)c3cccc(Cl)c3)nnn2c2ccsc12,i,16.0%,-0.1%,-6.6%,?,?
O=C(NCc1cccnc1)c1cc(Cl)ccc1[N+](=O)[O-],i,0.8%,2.2%,8.3%,3.7%,6.5%
CCCCCC(=O)N1CC2(CC(c3cccc(NC(=O)CC(c4ccccc4)c4ccccc4)c3)=NO2)C[C@@H]1C(N)=O (some centres undefined),?,?,?,-1.6%,?,?
Cc1cc(C)c(S(=O)(=O)Nc2ccccc2)c(C)c1,i,-1.6%,?,10.4%,?,?
O=C(N/N=C/c1ccc(O)c(O)c1)c1cc(-c2ccccc2)nc2ccccc12,i,30.0%,-0.4%,-34.2%,8.2µM*,?
COc1cccc(N2CCN(c3c(C#N)c(C(F)(F)F)nn3C)CC2)c1,i,2.3%,-14.6%,-34.0%,23.1µM*,8.2µM*
O=C(COc1ccc(Cl)cc1)NCCc1csc(-c2ccc(C(F)(F)F)cc2)n1,.,.,-5.5%,-66.5%,?,23.1µM*
NS(=O)(=O)c1ccc(CCNC(=O)c2cc(-c3ccc(Br)cc3)nc3ccccc23)cc1,?,.,?,-82.7%,9.2µM*,8.2µM*
CCn1c(=S)sc2c(=O)n(CC(=O)Nc3ccccc3)c(C)nc21,i,-18.8%,-17.5%,-13.1%,?,?
Cn1cc(/C=C/c2cc[n+](C)cc2)c2cc(F)ccc21,.,?,124.5%,-23.4%,0.517µM*,0.581µM*

# High-throughput results deposited in PubChem by National Center for Advancing Translational Sciences (NCATS).
